Among the data in PubChem BioAssay (NCATS) are outcome and Potency values, retold here.

Results filed as inconclusive are left out. Calls of active or inactive are those of the source. Unless noted, calls come from the whole dose curve; as a rule, active = well fitted curve in the direction sought with a large enough effect; inconclusive = small, poorly fitted or top-dose-only effect, or another doubt; inactive = no such curve, though single readings can be large; an effect the other way counts as inactive or inconclusive.

For assay [1], the target named is Galactokinase (Homo sapiens) (UniProt P51570). Kind of assay: qHTS Validation Assay for Inhibitors of Human Galactokinase (GALK) (AID 493189). The settings on record: purified human GALK enzyme activity, qHTS 7-point titration; series mostly up to 57.5 µM. In short, it runs like this: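 Luminescence from leftover ATP (Kinase-Glo Plus, 10 min) served as read-out after a 1 h room-temperature reaction of 5 nM GALK, 100 uM galactose and 35 uM ATP at pH8.0.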
Chain of Galactokinase (Homo sapiens) (P51570 whole entry, looked up): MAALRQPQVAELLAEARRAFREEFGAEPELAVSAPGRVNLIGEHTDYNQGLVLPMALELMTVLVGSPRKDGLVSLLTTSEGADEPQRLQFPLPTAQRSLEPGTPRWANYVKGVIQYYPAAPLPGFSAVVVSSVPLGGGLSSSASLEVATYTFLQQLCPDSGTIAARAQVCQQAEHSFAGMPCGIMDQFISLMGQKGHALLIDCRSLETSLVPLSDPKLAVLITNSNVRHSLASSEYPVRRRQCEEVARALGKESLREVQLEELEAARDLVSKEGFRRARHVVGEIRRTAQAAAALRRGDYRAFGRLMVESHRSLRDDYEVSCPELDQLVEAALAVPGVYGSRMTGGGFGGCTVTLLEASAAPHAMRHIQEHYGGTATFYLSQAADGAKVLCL

The nature of assay [2]: Validation screen for small molecules that induce DNA re-replication in SW480 colon adenocarcinoma cells (AID 504364). The note with it: DNA re-replication phenotype (high-content imaging); series mostly up to 46.1 µM. In a few lines: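 SW480 cells seeded at 250 per well were exposed to compound or DMSO for 48 hr at 37 C, 5% CO2, then stained with Hoechst for 40 min. DNA content per nucleus was imaged (405 nm ex, 500-530 nm em).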

Assay [3] addresses Peptidyl-prolyl cis-trans isomerase NIMA-interacting 1 (Homo sapiens) (UniProt Q13526). Kind of assay: qHTS Validation Assay to Find Inhibitors of Pin1 (AID 504536; active = well fitted inhibition curve with a large enough effect in the polarisation, with a control signal flat, not every such curve was filed as active; the % refers to the polarisation). The settings on record: Pin1 fluorescence polarization peptide binding assay; series mostly up to 57.5 µM. In short, it runs like this: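 Fluorescence polarization competition: compounds (titration) displace HiFluor-488-labeled Pin1-1b peptide from Pin1 (0.3 uM final) in pH 7.5 HEPES buffer with DTT, 10 min at room temperature; %Activity normalized to no-enzyme wells, curves fitted.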
(In general: Quantitative high-throughput screening tests each substance at several concentrations.)

Assay [4] has as its target Phosphoglycerate kinase, glycosomal (Trypanosoma brucei brucei) (UniProt P07378). Kind of assay: qHTS Validation Assay to Find Inhibitors of Phosphoglycerate Kinase (AID 504547). The settings on record: enzymatic PGK inhibition, coupled luminescence read-out; series mostly up to 57.5 µM. In a few lines:
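Substrate/PGK mix plus compound; reaction started with GAPDH (100nM final) to form 1,3-BPG; 60 min RT; Kinase-Glo Plus 10 min; luminescence. TEA 100mM pH 7.6, MgCl2 5mM, Tween-20 0.01%.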

Assay [5] deals with phosphoglycerate mutase (Leishmania major) (UniProt Q4Q090). Kind of assay: qHTS Validation Assay to Find Inhibitors of Phosphoglycerate Mutase (AID 504548). The settings on record: biochemical enzyme activity; Potency: inhibition qHTS; series mostly up to 57.5 µM. In short, it runs like this: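 Lm PGAM 1.25nM final; 100 mM TEA pH 7.6, 5 mM MgCl2, 0.01% Tween-20; 45 min RT; Kinase-GloPlus, 10 min; end-point luminescence. Enzyme-free wells as negative controls.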
Chain of phosphoglycerate mutase (Leishmania major) (Q4Q090 1-553): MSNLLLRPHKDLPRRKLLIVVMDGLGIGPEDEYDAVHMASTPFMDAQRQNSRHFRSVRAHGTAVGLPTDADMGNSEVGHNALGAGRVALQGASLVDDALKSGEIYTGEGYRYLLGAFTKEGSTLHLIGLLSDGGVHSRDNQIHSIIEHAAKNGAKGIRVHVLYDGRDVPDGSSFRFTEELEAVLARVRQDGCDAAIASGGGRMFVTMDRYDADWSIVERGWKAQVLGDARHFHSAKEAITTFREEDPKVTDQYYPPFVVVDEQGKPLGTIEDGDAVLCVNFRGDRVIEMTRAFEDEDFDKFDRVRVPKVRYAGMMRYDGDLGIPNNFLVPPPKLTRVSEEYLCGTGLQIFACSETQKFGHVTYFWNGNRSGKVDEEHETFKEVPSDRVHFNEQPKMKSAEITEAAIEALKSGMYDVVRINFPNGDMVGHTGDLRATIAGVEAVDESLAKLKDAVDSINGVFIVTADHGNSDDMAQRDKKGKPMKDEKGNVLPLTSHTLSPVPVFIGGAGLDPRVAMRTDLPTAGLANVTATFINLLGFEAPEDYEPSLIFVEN

Assay [6] is described as follows: qHTS for Inhibitors of ATXN expression: Validation (AID 588378). Note: nearly all actives have a fitted effect of over 75% in size. Note: potency is the fitted concentration of half-maximal effect. The note with it: cell-based ATXN2 expression reporter assay, luminescence; series mostly up to 57.1 µM. In short, it runs like this:
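Cells: HEK293-ATXN2-FFLuc, phenol-red free DMEM, 2 h attachment. Compound pin-transfer, 24 h, 37 degrees C, 5% CO2. CellTiter-Fluor 30 min, Ex405/Em525; Bright-Glo 5 min, luminescence 2 s exposure.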

A short description of assay [7]: Inducers of the Endoplasmic Reticulum Stress Response (ERSR) in human glioma: Validation (AID 504836). The note with it: human glioma cells, ER stress response reporter; series mostly up to 38.3 µM. In short, it runs like this:
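Stably transfected U87-MG human glioma cells carrying a GRP78-based luminescent sensor were seeded at 1000 cells/well, pin-dosed with compounds and incubated 16 h. Luciferase reagent was then added, and end-point luminescence was read after 10 min at room temperature.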

Assay [8] addresses Ubiquitin carboxyl-terminal hydrolase 1 (Homo sapiens) (UniProt O94782). Kind of assay: Inhibitors of USP1/UAF1: Pilot qHTS (AID 504865).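 Note: rhodamine fluorescence freed from ubiquitin-rhodamine substrate followed over time; top concentration of the series differs between compounds; nearly all actives have a fitted effect of over 35% in size.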 The note with it: purified USP1/UAF1, Ub-rhodamine cleavage fluorescence; series mostly up to 114 µM. In a few lines: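 1nM USP1/UAF1 + cpd, 15 min RT; start w/ Ub-Rho 150nM final; kinetic FL 480/540 nm, 6 reads q60 s. Buffer 50mM HEPES pH 7.8, 0.5mM EDTA, 1mM TCEP, 0.01% Tween-20, 0.1 mg/ml BSA.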

Assay [9] in a line: qHTS for Inhibitors of ATXN expression: Validation of Cytotoxic Assay (AID 588349). The note with it: cytotoxicity counter-screen for ATXN expression inhibitors, cell viability; series mostly up to 57.1 µM. In a few lines: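 HEK293 cells were dosed with titrated compounds for 72 hr at 37 degrees C. Viability was read by CellTiter Glo luminescence, with intracellular ATP as the marker of cell survival.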

For assay [10], the target named is DNA dC->dU-editing enzyme APOBEC-3G (Homo sapiens) (UniProt Q9HC16). Kind of assay: qHTS for inhibitors of Vif-A3G interactions: Validation (AID 588379). The settings on record: Vif-A3G protein interaction assay; series mostly up to 46.1 µM. In short, it runs like this:
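HeLa cells stably expressing Vif and A3G-eYFP, 700 cells/well, incubated overnight at 37 deg C, then exposed to compound overnight at 37 deg C. Inhibition of Vif-mediated degradation read as increased yellow fluorescence (Ex 488/Em 500-530) by laser-scanning cytometry.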

Chain of Peptidyl-prolyl cis-trans isomerase NIMA-interacting 1 (Homo sapiens) (Q13526 whole entry, looked up): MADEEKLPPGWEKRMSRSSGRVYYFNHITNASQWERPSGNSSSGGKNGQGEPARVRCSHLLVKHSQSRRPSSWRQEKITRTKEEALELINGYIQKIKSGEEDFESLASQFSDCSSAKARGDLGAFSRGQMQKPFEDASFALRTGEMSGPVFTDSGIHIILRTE
Chain of Ubiquitin carboxyl-terminal hydrolase 1 (Homo sapiens) (O94782 whole entry, looked up): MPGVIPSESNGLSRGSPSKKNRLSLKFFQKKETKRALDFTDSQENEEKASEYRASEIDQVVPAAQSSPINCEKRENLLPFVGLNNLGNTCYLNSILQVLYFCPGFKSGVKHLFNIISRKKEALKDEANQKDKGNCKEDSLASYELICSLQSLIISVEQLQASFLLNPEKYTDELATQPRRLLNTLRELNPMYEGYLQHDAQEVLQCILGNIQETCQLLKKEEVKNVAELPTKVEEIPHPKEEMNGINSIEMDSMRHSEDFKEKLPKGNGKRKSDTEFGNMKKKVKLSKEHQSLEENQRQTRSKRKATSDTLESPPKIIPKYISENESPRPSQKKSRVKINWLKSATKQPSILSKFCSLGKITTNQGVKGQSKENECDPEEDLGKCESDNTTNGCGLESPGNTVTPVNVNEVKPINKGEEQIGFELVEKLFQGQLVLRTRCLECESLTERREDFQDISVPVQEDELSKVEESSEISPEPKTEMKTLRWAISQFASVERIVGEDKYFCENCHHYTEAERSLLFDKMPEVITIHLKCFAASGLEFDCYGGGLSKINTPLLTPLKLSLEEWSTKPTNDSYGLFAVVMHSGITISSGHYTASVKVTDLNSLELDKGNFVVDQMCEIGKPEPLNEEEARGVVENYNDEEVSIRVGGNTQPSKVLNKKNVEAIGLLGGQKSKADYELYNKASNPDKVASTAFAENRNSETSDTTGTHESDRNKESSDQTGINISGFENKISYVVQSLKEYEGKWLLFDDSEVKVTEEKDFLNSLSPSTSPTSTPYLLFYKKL
Chain of Phosphoglycerate kinase, glycosomal (Trypanosoma brucei brucei) (P07378 whole entry, looked up): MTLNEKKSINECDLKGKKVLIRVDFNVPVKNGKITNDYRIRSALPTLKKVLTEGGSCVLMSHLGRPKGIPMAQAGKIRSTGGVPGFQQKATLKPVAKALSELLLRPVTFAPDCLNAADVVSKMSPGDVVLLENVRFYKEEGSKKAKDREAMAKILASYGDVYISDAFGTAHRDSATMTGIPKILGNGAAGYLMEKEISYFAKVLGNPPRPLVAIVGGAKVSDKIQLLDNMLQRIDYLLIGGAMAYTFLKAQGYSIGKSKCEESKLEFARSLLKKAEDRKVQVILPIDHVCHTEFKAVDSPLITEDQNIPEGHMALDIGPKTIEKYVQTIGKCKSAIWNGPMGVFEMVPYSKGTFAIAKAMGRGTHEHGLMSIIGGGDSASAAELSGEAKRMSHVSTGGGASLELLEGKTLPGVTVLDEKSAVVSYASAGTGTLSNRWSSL
Chain of DNA dC->dU-editing enzyme APOBEC-3G (Homo sapiens) (Q9HC16 whole entry, looked up): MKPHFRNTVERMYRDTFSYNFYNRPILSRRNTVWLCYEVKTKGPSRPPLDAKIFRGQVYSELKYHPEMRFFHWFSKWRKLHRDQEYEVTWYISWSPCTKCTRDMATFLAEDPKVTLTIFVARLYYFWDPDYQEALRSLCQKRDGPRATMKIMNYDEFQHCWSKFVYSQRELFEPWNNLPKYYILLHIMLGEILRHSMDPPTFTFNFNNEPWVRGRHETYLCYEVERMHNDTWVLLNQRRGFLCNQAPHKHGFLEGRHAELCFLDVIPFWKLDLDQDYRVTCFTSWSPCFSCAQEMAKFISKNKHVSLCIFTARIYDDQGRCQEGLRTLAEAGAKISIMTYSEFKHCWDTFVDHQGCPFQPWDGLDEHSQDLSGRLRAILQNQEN

As for `Oc1ccc2c3c1O[C@H]1c4[nH]c5ccccc5c4C[C@@]4(O)C(C2)N(CC2CC2)CCC314` (some centres not stated), the molecule was classed as inactive in assay [1]. Moreover, the Potency entry in assay [2], in assay [3], in assay [4] and in assay [5] was “inactive” in each case. The Potency in assay [6] was 17.8 µM (active).
For the molecule `Cc1sc2ccccc2c1CC1=NCCN1`, the result in assay [1] and in assay [7] was inactive. In addition, the Potency entry in assay [2], in assay [3], in assay [4], in assay [8] and in [9] was “inactive” each time.
Turning to `C[N+]1(C)CCN(c2ccccc2)CC1`, the call in [1] and in [7] was inactive. For the same molecule, the Potency result in assay [2], in [3], in assay [4], in [5] and in assay [6] was “inactive” in each case.
As for `C=CCN1CCC23c4c5ccc(O)c4O[C@H]2C(=O)CC[C@@]3(O)C1C5` (some centres not stated), the outcome in assay [1] and in assay [7] was inactive. The Potency entry in [2], in assay [3], in assay [4], in assay [5], in [9] and in assay [6] was “inactive” in each case.
For the molecule `NC(Cc1ccc(N(CCCl)CCCl)cc1)C(=O)O` (configuration not stated), the outcome in [1] and in assay [7] was inactive. Further, the Potency entry in assay [2], in assay [4], in assay [5], in [8] and in [9] was “inactive” each time.
Take `COc1ccc(CNC(=O)/C=C/c2ccc3[nH]cc(CCN(C)C)c3c2)cc1`: the outcome in [1] and in assay [7] was inactive. The Potency entry in [2], in assay [4], in assay [5], in assay [8] and in [9] was “inactive” each time.
Take `C[C@H](Cc1ccc2c(c1)OC(C(=O)O)(C(=O)O)O2)NC[C@H](O)c1cccc(Cl)c1`: in [1], the molecule was called inactive. For the same molecule, the Potency entry in [2], in assay [3], in assay [4], in assay [5], in [8] and in assay [9] was “inactive” in each case. For the same molecule, the Potency entry in assay [6] was “inactive”.
On to `O=[N+]([O-])c1cc(O)c(O)c([N+](=O)[O-])c1`, for which the outcome in [1], in assay [7] and in [10] was inactive. Moreover, the Potency result in assay [2], in assay [3], in assay [4], in [5], in assay [8] and in assay [6] was “inactive” in each case.
`CN(C(=O)Cc1ccc(Cl)c(Cl)c1)C(CN1CCCC1)c1cccc(OCC(=O)O)c1` (configuration not stated): in assay [1], the outcome was inactive. Besides, the Potency result in assay [2], in [3], in assay [4], in [5], in assay [8] and in assay [9] was “inactive” each time. The Potency result in [6] was “inactive”.
